{"source": "paper PMC5869772", "about": "“Quantitative profiling of BATF family proteins/JUNB/IRF hetero-trimers using Spec-seq”", "experiment_in_all_cases": "Spec-seq (EMSA and sequencing of bound and unbound bands); 100 nM BATFx-JUNB, 1 uM dsDNA library, 50 mM K acetate, 20 mM Tris-acetate, 10 mM Mg acetate, 100 ug/ml BSA, pH 7.9, 10% glycerol, 30 min on ice; native 9% PAGE at 4 C; low values mean tight binding", "conditions_in_all_cases": "protein: recombinant;recombinant; tags: N-terminal mCherry-TEV, cleaved off;C-terminal 6His; copies: 1;1; dsDNA, one strand shown", "key": {"[1]": {"target": "T1, BATF;JUNB (human;human, UniProt Q16520;P17275 1-125;148-347, |)", "T1 sequence 1": "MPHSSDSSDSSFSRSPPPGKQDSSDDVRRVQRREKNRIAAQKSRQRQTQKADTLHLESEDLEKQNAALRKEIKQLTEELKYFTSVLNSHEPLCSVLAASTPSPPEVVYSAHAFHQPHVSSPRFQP", "T1 sequence 2": "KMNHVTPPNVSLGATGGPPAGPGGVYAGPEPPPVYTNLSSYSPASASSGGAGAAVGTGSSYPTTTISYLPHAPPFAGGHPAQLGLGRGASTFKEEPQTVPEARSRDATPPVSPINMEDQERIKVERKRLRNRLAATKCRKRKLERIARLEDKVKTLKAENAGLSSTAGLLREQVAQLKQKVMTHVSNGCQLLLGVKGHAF", "summary_of_the_method": "(§1)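 The protein, at 100 nM, was incubated with 1 μM double-stranded degenerate DNA library for 30 min on ice in NEB Cutsmart buffer with 10% glycerol, then resolved by native 9% PAGE at 4 °C. Excised bound and unbound bands were PCR-barcoded and Illumina-sequenced, and each sequence's relative binding energy in kT is −ln of its bound/unbound read-count ratio.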"}, "[2]": {"target": "T2, BATF2 (bZIP);JUNB (human;human, UniProt Q8N1L9;P17275 1-142;148-347, |)", "T2 sequence 1": "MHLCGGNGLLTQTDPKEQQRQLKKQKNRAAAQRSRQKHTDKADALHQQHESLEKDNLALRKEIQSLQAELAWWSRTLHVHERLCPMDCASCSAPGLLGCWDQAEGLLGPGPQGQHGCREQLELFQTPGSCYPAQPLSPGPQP", "T2 sequence 2": "T1 sequence 2", "summary_of_the_method": "as §1"}, "[3]": {"target": "T3, BATF3;JUNB (human;human, UniProt Q9NR55;P17275 1-127;148-347, |)", "T3 sequence 1": "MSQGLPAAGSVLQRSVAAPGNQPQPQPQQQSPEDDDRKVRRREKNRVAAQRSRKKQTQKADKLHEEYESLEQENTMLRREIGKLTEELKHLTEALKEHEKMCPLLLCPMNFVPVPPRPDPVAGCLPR", "T3 sequence 2": "T1 sequence 2", "summary_of_the_method": "as §1"}}}
{"sequence": "GATAGTCTCATTTTCACCCCGTGAAAGTGAGTCATTGTTCCATTACAGTATCTGT", "values": [{"measurement": "binding signal", "setting": "[1]", "value": -1.22, "unit": "kT"}, {"measurement": "binding signal", "setting": "[2]", "value": -0.978, "unit": "kT"}, {"measurement": "binding signal", "setting": "[3]", "value": -1.65, "unit": "kT"}]}
{"sequence": "GATAGTCTCATTTTCACCCCGTGAAATGACTCCCTTGTTCCATTACAGTATCTGT", "values": [{"measurement": "binding signal", "setting": "[1]", "value": 0.214, "unit": "kT"}, {"measurement": "binding signal", "setting": "[2]", "value": 0.862, "unit": "kT"}, {"measurement": "binding signal", "setting": "[3]", "value": 0.785, "unit": "kT"}]}
{"sequence": "GATAGTCTCATTTTCACCCCGTGAAATTAGTCATTTGTTCCATTACAGTATCTGT", "values": [{"measurement": "binding signal", "setting": "[1]", "value": -0.885, "unit": "kT"}, {"measurement": "binding signal", "setting": "[2]", "value": -0.599, "unit": "kT"}, {"measurement": "binding signal", "setting": "[3]", "value": -1.19, "unit": "kT"}]}
{"sequence": "GATAGTCTCATTTTCACCCCGTGAAATGACGCAATTGTTCCATTACAGTATCTGT", "values": [{"measurement": "binding signal", "setting": "[1]", "value": -0.574, "unit": "kT"}, {"measurement": "binding signal", "setting": "[2]", "value": -0.276, "unit": "kT"}, {"measurement": "binding signal", "setting": "[3]", "value": -1.27, "unit": "kT"}]}
{"sequence": "GATAGTCTCATTTTCACCCCGTGAAATGACACACTTGTTCCATTACAGTATCTGT", "values": [{"measurement": "binding signal", "setting": "[1]", "value": -0.0204, "unit": "kT"}, {"measurement": "binding signal", "setting": "[2]", "value": 0.55, "unit": "kT"}, {"measurement": "binding signal", "setting": "[3]", "value": 0.362, "unit": "kT"}]}
{"sequence": "GATAGTCTCATTTTCACCCCGTGAAATGACTCTCTTGTTCCATTACAGTATCTGT", "values": [{"measurement": "binding signal", "setting": "[1]", "value": 0.11, "unit": "kT"}, {"measurement": "binding signal", "setting": "[2]", "value": 0.738, "unit": "kT"}, {"measurement": "binding signal", "setting": "[3]", "value": 0.694, "unit": "kT"}]}
{"sequence": "GATAGTCTCATTTTCACCCCGTGAAACGACGTCATTGTTCCATTACAGTATCTGT", "values": [{"measurement": "binding signal", "setting": "[1]", "value": -0.501, "unit": "kT"}, {"measurement": "binding signal", "setting": "[2]", "value": -0.195, "unit": "kT"}, {"measurement": "binding signal", "setting": "[3]", "value": -1.03, "unit": "kT"}]}
{"sequence": "GATAGTCTCATTTTCACCCCGTGAAATGACTGAGTTGTTCCATTACAGTATCTGT", "values": [{"measurement": "binding signal", "setting": "[1]", "value": -0.132, "unit": "kT"}, {"measurement": "binding signal", "setting": "[2]", "value": 0.387, "unit": "kT"}, {"measurement": "binding signal", "setting": "[3]", "value": 0.26, "unit": "kT"}]}
{"sequence": "GATAGTCTCATTTTCACCCCGTGAAATGAGTCTGTTGTTCCATTACAGTATCTGT", "values": [{"measurement": "binding signal", "setting": "[1]", "value": 0.124, "unit": "kT"}, {"measurement": "binding signal", "setting": "[2]", "value": 1.09, "unit": "kT"}, {"measurement": "binding signal", "setting": "[3]", "value": 0.723, "unit": "kT"}]}
{"sequence": "GATAGTCTCATTTTCACCCCGTGAAATGAGTCTTTTGTTCCATTACAGTATCTGT", "values": [{"measurement": "binding signal", "setting": "[1]", "value": 0.0504, "unit": "kT"}, {"measurement": "binding signal", "setting": "[2]", "value": 1.04, "unit": "kT"}, {"measurement": "binding signal", "setting": "[3]", "value": 0.768, "unit": "kT"}]}
{"sequence": "GATAGTCTCATTTTCACCCCGTGAAATGAGTTACTTGTTCCATTACAGTATCTGT", "values": [{"measurement": "binding signal", "setting": "[1]", "value": 0.198, "unit": "kT"}, {"measurement": "binding signal", "setting": "[2]", "value": 0.967, "unit": "kT"}, {"measurement": "binding signal", "setting": "[3]", "value": 0.809, "unit": "kT"}]}
{"sequence": "GATAGTCTCATTTTCACCCCGTGAAATGACTTACTTGTTCCATTACAGTATCTGT", "values": [{"measurement": "binding signal", "setting": "[1]", "value": 0.0298, "unit": "kT"}, {"measurement": "binding signal", "setting": "[2]", "value": 0.563, "unit": "kT"}, {"measurement": "binding signal", "setting": "[3]", "value": 0.342, "unit": "kT"}]}
